{"source": "PubChem BioAssay (NCATS)", "note": "Inconclusive results are not listed. Where a call stands in place of a potency, no number is given. Activity calls are given as the source filed them. The call rests on the fitted dose curve; in most records, active means well fitted inhibition curve with a large enough effect; inconclusive means small, poorly fitted or top-dose-only effect; inactive means flat fitted curve, though single readings scatter. Peptide text beside a SMILES is read from it. Potency means the concentration at half of the fitted maximal effect.", "data": [{"system": "SC27B", "assay": "qHTS profiling for inhibitors of Plasmodium falciparum proliferation (AID 504749); further: nearly all actives have a fitted effect of over 60% in size", "conditions": "P. falciparum in erythrocytes, SYBR Green DNA, 72 h; series mostly up to 12.8 µM", "outline": "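Infected RBCs, 0.3% parasitemia/2.5% Hct final; cpd 72 h, 37 C, 5% CO2; lysis buffer with saponin/triton/SYBR Green I, o/n RT dark; FI 485/535; norm. to artemisinin (0.29 uM) and DMSO.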", "values": [{"smiles": "CN(C)CCCOC1C(C(O)CO)OC2OC(C)(C)O[C@@H]21", "note": "(some centres undefined)", "Potency": "inactive"}, {"smiles": "CCC(C)C(=O)OC1CCC=C2C=CC(C)C(CCC3CC(O)CC(=O)O3)[C@@H]21", "note": "(some centres undefined)", "Potency": "inactive"}, {"smiles": "CC(=O)OC1CCC2C3CCc4cc(O)ccc4C3CCC12C", "note": "(centres undefined)", "Potency": "inactive"}, {"smiles": "CC[C@@]12CCCN3CCc4c(n(c5ccccc45)[C@](O)(C(=O)OC)C1)C32", "note": "(some centres undefined)", "Potency": "inactive"}, {"smiles": "NC(C(=O)O)[C@@H]1CC(Cl)=NO1", "note": "(some centres undefined)", "Potency": "1.41 µM (active)"}, {"smiles": "CN1CC(=O)N=C1N", "Potency": "inactive"}, {"smiles": "OCC1OC([S-])[C@H](O)C(O)C1O.[Au+]", "note": "(some centres undefined)", "Potency": "inactive"}, {"smiles": "CC(C)C1CCC(C(=O)NC(Cc2ccccc2)C(=O)O)CC1", "note": "(centres undefined)", "Potency": "inactive"}, {"smiles": "CCC(CCC(C)C1CCC2C3CC=C4CC(O)CC[C@@]4(C)C3CC[C@@]12C)C(C)C", "note": "(some centres undefined)", "Potency": "inactive"}, {"smiles": "C[C@]12CCC(=O)C=C1CCC1C2C(=O)C[C@]2(C)C1CC[C@]2(O)C(=O)CO", "note": "(some centres undefined)", "Potency": "inactive"}, {"smiles": "OCC1O[C@H](OC2C(CO)O[C@@](O)(CO)C2O)C(O)C(O)C1O", "note": "(some centres undefined)", "Potency": "inactive"}, {"smiles": "CC1(C)OC2CO[C@]3(COS(N)(=O)=O)OC(C)(C)OC3C2O1", "note": "(some centres undefined)", "Potency": "inactive"}, {"smiles": "CC1(C)OC2CC(=O)OC[C@@]23C1CC(=O)[C@]1(C)C3CC[C@@]2(C)C(c3ccoc3)OC(=O)C3O[C@@]321", "note": "(some centres undefined)", "Potency": "inactive"}, {"smiles": "CCOC(=O)C1=CC(OC(CC)CC)C(NC(C)=O)C(N)C1", "note": "(centres undefined)", "Potency": "inactive"}, {"smiles": "COC1C=CO[C@@]2(C)Oc3c(C)c(O)c4c(O)c(c5c(nc6cc(C)ccn65)c4c3C2=O)NC(=O)/C(C)=C\\C=CC(C)C(O)[C@@H](C)C(O)C(C)[C@@H](OC(C)=O)C1C", "note": "(some centres undefined)", "Potency": "12.6 µM (active)"}, {"smiles": "COC(=O)C(Cc1ccccc1)NC(=O)C(N)CC(=O)O", "note": "(stereo not drawn) (H-Asp-Phe-OMe; configuration not given here)", "Potency": "inactive"}, {"smiles": "C[C@]12C=CC(=O)C=C1CCC1C2C(O)C[C@]2(C)C1CC[C@]2(O)C(=O)CO", "note": "(some centres undefined)", "Potency": "inactive"}, {"smiles": "CC1(C)S[C@H]2C(NC(=O)[C@@H](N)c3ccc(O)cc3)C(=O)N2[C@@H]1C(=O)O", "note": "(some centres undefined)", "Potency": "inactive"}, {"smiles": "CC(C)=CCC[C@](C)(O)C1CC=C(C)CC1", "note": "(some centres undefined)", "Potency": "inactive"}, {"smiles": "CO[C@]12C(COC(N)=O)C3=C(C(=O)C(C)=C(N)C3=O)N1CC1NC12", "note": "(some centres undefined)", "Potency": "1 µM (active)"}, {"smiles": "C[C@]1(c2ccccc2)OC(C(=O)O)=CC1=O", "Potency": "inactive"}, {"smiles": "CC(=O)N[C@H](CC(C)C)C(=O)O", "Potency": "inactive"}, {"smiles": "COc1ccc2cc(C(C)CO)ccc2c1", "note": "(centres undefined)", "Potency": "inactive"}, {"smiles": "COC1C=CO[C@@]2(C)Oc3c(C)c(O)c4c(O)c(c(C=NN5CCN(C)CC5)c(O)c4c3C2=O)NC(=O)/C(C)=C\\C=CC(C)C(O)[C@@H](C)C(O)C(C)[C@H](OC(C)=O)C1C", "note": "(some centres undefined)", "Potency": "0.282 µM (active)"}, {"smiles": "CC1CCC(C(C)C)C(=O)C1", "note": "(centres undefined)", "Potency": "inactive"}, {"smiles": "CNC1CC(N)[C@H](O)[C@@H](O[C@@H]2OC(CO)C3OC4(OC(C(N)CO)C(O)C(O)C4O)O[C@@H]3[C@H]2O)C1O", "note": "(some centres undefined)", "Potency": "inactive"}, {"smiles": "CCCC(=O)O[C@]1(C(=O)CO)CCC2[C@@H]3CCC4=CC(=O)CC[C@]4(C)C3C(O)C[C@]21C", "note": "(some centres undefined)", "Potency": "inactive"}, {"smiles": "CC(=O)[C@]1(O)CCC2C3C=C(Cl)C4=CC(=O)C5CC5[C@@]4(C)C3CC[C@]21C", "note": "(some centres undefined)", "Potency": "inactive"}, {"smiles": "CC(=O)N[C@@H]1C(O)OC(CO)C(O)C1O", "note": "(some centres undefined)", "Potency": "inactive"}, {"smiles": "C/C1=C2N=C(/C=C3N=C(/C(C)=C4\\[N-]C(C)(C5N=C1C(C)(CCC(=O)NCC(C)OP(=O)([O-])O[C@H]1C(O)C(n6cnc7cc(C)c(C)cc76)O[C@@H]1CO)C5CC(N)=O)C(C)(CC(N)=O)C4CCC(N)=O)C(C)(CC(N)=O)C\\3CCC(N)=O)C(C)(C)C/2CCC(N)=O.[CH2-]C1OC(n2cnc3c(N)ncnc32)C(O)C1O.[Co]", "note": "(some centres undefined)", "Potency": "inactive"}, {"smiles": "O=C1OC(CO)C(O)C(O)C1O", "note": "(centres undefined)", "Potency": "inactive"}, {"smiles": "CNC1C(OC2C(O[C@@H]3C(O)C(O)[C@@H](N=C(N)N)C(O)C3N=C(N)N)OC(C)[C@@]2(O)CO)OC(CO)C(O)C1O", "note": "(some centres undefined)", "Potency": "inactive"}, {"smiles": "COc1cc(C2c3cc4c(cc3C(O[C@@H]3OC5COC(c6cccs6)OC5C(O)C3O)C3COC(=O)C23)OCO4)cc(OC)c1O", "note": "(some centres undefined)", "Potency": "3.16 µM (active)"}, {"smiles": "Nc1nc2ncc(CNc3ccc(C(=O)NC(CCC(=O)O)C(=O)O)cc3)nc2c(=O)[nH]1", "note": "(centres undefined)", "Potency": "inactive"}]}]}
